From PubChem BioAssay (NCI) come the findings set out here.

Compounds without any hit were thinned out: in the full panel of roughly 83,000, 20% have a hit.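 Interpretation: 100, growth as untreated; towards 0, rising growth inhibition; 0, no net growth; 0 to -100, cell death. Compounds scoring below 10 were considered active.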 Values without a mark were called inactive. The source made the active and inactive calls.

Assay in all cases: NCI-60 one-dose screen, 48 h (100 = growth as untreated, 0 = no growth, -100 = all killed)
Conditions in all cases: 10 µM unless noted

In assay [1] the test system is SR leukemia.
Assay [2] has as its system RPMI-8226 leukemia.
The subject of assay [3] is OVCAR-8 ovarian.
The subject of assay [4] is OVCAR-5 ovarian.
Assay [5] has as its system OVCAR-4 ovarian.
For assay [6], the system named is SK-OV-3 ovarian.
The subject of assay [7] is IGROV1 ovarian.
The test system of assay [8] is OVCAR-3 ovarian.
Assay [9] deals with HS 578T breast.
The test system of assay [10] is NCI/ADR-RES ovarian.
Assay [11] deals with T-47D breast.
Assay [12] deals with BT-549 breast.
Assay [13] relates to MDA-MB-435 melanoma.
Assay [14] relates to SW-620 colon.
The test system of assay [15] is MCF7 breast.
For assay [16], the system named is HCT-116 colon.
Assay [17] relates to HCC-2998 colon.
For assay [18], the system named is KM12 colon.

Take `N/C(=N\O)c1ccncc1`: the growth in [1] was 108%; in [2] it was 110%; in [3], 102%; in assay [4] it was 102%; in [5], 103%; in assay [6], 106%. Besides, the growth is 105% in assay [7]; 105% in [8]; 110% in assay [9]; 102% in [10]; 102% in [11]; 98.3% in assay [12]. Also, the growth in assay [13] was 100%; in [14], 105%; in assay [15] it was 97.2%; in assay [16] it was 102%; in assay [17], 95.8%; in [18], 102%.

Take `COc1ccc(CN2C(=O)/C(=C\C(=O)c3ccc(OCCN4CCCC4)cc3)c3ccccc32)cc1`: the growth in assay [1] was -14.2% (active); in assay [2] it was -4.7% (active); in assay [3], 86.5%; in [4], 77.6%; in [5], 60.4%; in assay [6], 101%. For the same compound, the growth is 81.4% in assay [7]; 49.6% in assay [8]; 84.2% in assay [9]; 85.8% in [10]; 57.8% in [11]; 92.5% in assay [12]. The growth in [13] was 90.2%; in assay [14], 3.07% (active); in assay [15], 32.4%; in assay [16], 18.5%; in assay [17], 101%; in [18] it was 85.4%.

For `Oc1ccccc1\C=N/N=C/C=C/c1ccccc1`, the growth in assay [1] is 71.9%; in assay [2] it was 107%; in assay [3] it was 103%; in [4], 112%; in [5], 97.7%; in assay [6], 87.9%. Also, the growth is 101% in [7]; 96.3% in [8]; 106% in assay [9]; 102% in [10]; 76.9% in assay [11]; 91.4% in assay [12]. Moreover, the growth in assay [13] was 105%; in assay [14], 106%; in [15] it was 81.4%; in [16], 103%; in assay [17] it was 95.3%; in [18], 92.8%.

Take `COc1ccc(-c2nc(SCC(C)C)nc(Nc3ccc(C(=O)O)cc3)c2C#N)cc1`: the growth in assay [1] is 82.5%; in [2], 60.8%; in [3], 97.1%; in [4], 104%; in assay [5], 87.1%; in [6] it was 113%. Further, the growth in assay [7] is 109%; in [8], 86.6%; in assay [9] it was 99.1%; in [10] it was 94.6%; in [11], 87.3%; in assay [12], 85.6%. Besides, the growth in assay [13] is 99.5%; in assay [14], 102%; in [15], 67.2%; in assay [16], 85.1%; in assay [17], 97.7%; in [18], 91.8%.

For the compound `Nc1ccc(S(=O)(=O)Nc2cc(F)cc(F)c2)cc1`, the growth in assay [1] is 112%; in [2], 106%; in assay [3], 102%; in [4] it was 55.5%; in assay [5], 101%; in assay [6] it was 104%. For the same compound, the growth in assay [7] was -22% (active); in [8], 111%; in assay [9], 92.7%; in [10], 117%; in [11], 105%; in [12], 88.1%. Further, the growth in assay [13] is 102%; in assay [14], 91.6%; in assay [15] it was 108%; in [16], 109%; in assay [17] it was 106%; in [18], 107%.

On to `CCN(CC)C(=O)C1(C)CCCC2(C)c3cc(OC(C)=O)ccc3CCC12` (stereo unspecified), for which the growth is 62.8% in assay [1]; 58.8% in assay [2]; 86.4% in assay [3]; 96.9% in assay [4]; 71.2% in assay [5]; 94.1% in assay [6]. Besides, the growth in [7] is 79.9%; in assay [8] it was 88.8%; in assay [9], 84.1%; in assay [10], 85.8%; in assay [11] it was 71.7%; in [12] it was 95.4%. The growth was 72.9% in assay [13]; 89.1% in assay [14]; 87.9% in assay [15]; 84.9% in assay [16]; 109% in assay [17]; 82.2% in assay [18].

For `COc1ccc(CN2C(=O)/C(=C\C(=O)c3ccc(OCCN4CCCCC4)cc3)c3ccccc32)cc1`, the growth is -22.2% (active) in assay [1]; -11.6% (active) in [2]; 80.8% in assay [3]; 76.3% in [4]; 45.4% in assay [5]; 107% in assay [6]. The growth in [7] was 68.7%; in [8], 44.3%; in assay [9] it was 81.3%; in assay [10], 83.3%; in assay [11], 15.5%; in assay [12] it was 81.5%. The growth in assay [13] was 95%; in [14] it was -39.9% (active); in assay [15], 20.3%; in [16], 4.2% (active); in assay [17] it was 94.9%; in assay [18] it was 89%.

As for `CCOC(=O)/C(C#N)=C(/CC)OCC`, the growth in assay [1] was 85.6%; in assay [2], 103%; in assay [3], 98.8%; in assay [4] it was 106%; in assay [5], 106%; in assay [6] it was 105%. For the same compound, the growth in [7] is 105%; in [8], 104%; in [9], 115%; in [10], 112%; in assay [11], 100%; in assay [12] it was 95.2%. Besides, the growth in assay [13] was 105%; in [14], 102%; in assay [15], 94.9%; in assay [16], 92%; in assay [17] it was 113%; in assay [18] it was 97.7%.

For the compound `[2H]c1nc(=Nc2cc(NC(=O)C=C)c(N(C)CCN(C)C)cc2OC)[nH]c(-c2cn(C([2H])([2H])[2H])c3ccccc23)c1[2H]`, the growth in [1] is -13.7% (active); in [2], 19%; in assay [3] it was 53.3%; in assay [4], 54.2%; in [5], 57.6%; in [6] it was 3.49% (active). Further, the growth in [7] was 19.1%; in [8], 50.6%; in assay [9], 63.7%; in assay [10], 39.1%; in [11] it was 33%; in assay [12], 62.9%. For the same compound, the growth is 22.2% in [13]; 21.1% in assay [14]; 23.4% in assay [15]; 13.7% in assay [16]; 51% in assay [17]; 65.3% in [18].

For `CCCCCCC(=O)C(C)C`, the growth in assay [1] was 90.7%; in assay [2], 105%; in assay [3], 99.1%; in [4] it was 110%; in assay [5], 110%; in assay [6], 110%. The growth in assay [7] was 102%; in assay [8] it was 107%; in assay [9], 105%; in [10], 103%; in [11] it was 110%; in assay [12], 102%. Further, the growth was 103% in [13]; 106% in [14]; 102% in assay [15]; 101% in [16]; 105% in [17]; 103% in assay [18].

As for `CCCCCCCCCCN1CC2CCCCC2C1` (stereo unspecified), the growth in assay [1] is 12.9%; in assay [2], 51.6%; in assay [3], 94%; in [4], 66.2%; in [5], 49.1%; in [6], 83.8%. The growth was 90% in assay [7]; 77.9% in assay [8]; 84.4% in assay [9]; 83.8% in assay [10]; 56.7% in assay [11]; 69% in assay [12]. Moreover, the growth was 91.3% in [13]; 74.2% in [14]; 65% in [15]; 53.6% in assay [16]; 82.9% in assay [17]; 65.3% in assay [18].

For the compound `CCN(CCO)CCNc1ccc(C)c2sc3cc(OC)ccc3c(=O)c12`, the growth was -3.46% (active) in assay [1]; 65.3% in assay [2]; 62.7% in assay [3]; 82.7% in [4]; 84.7% in [5]; 88.7% in assay [6]. Further, the growth in [7] is 66.5%; in assay [8], 90.6%; in [9], 84.2%; in assay [10], 64.1%; in [11], 90.1%; in assay [12] it was 88.7%. Further, the growth is 86.2% in assay [13]; 38.4% in assay [14]; 52.6% in [15]; 20.5% in [16]; 64.5% in assay [17]; 69.2% in assay [18].

Take `NC(=O)CC(NC(=O)COc1ccc(Cl)cc1Cl)C(=O)O` (stereo unspecified): the growth is 115% in assay [1]; 117% in assay [2]; 105% in assay [3]; 105% in assay [4]; 112% in assay [5]; 110% in assay [6]. For the same compound, the growth in [7] was 109%; in assay [8], 106%; in assay [9], 107%; in assay [10], 112%; in assay [11], 109%; in assay [12], 108%. Also, the growth in [13] was 107%; in assay [14] it was 105%; in [15], 102%; in assay [16], 101%; in assay [17] it was 109%; in assay [18] it was 104%.

Take `COc1ccc(C2=NN(C(=O)c3cc(-c4ccc(C)cc4)nc4ccccc34)C(c3cc(-c4ccccc4)nn3-c3ccccc3)C2)cc1` (stereo unspecified): the growth in [1] was 89.5%; in [2], 78.1%; in assay [3], 93.3%; in assay [4], 102%; in [5], 93.3%; in [6], 112%. Further, the growth in assay [7] was 98.3%; in assay [8] it was 84.4%; in assay [9] it was 95.8%; in assay [10], 92.5%; in [11], 72.7%; in assay [12] it was 90.6%. The growth in [13] was 102%; in assay [14] it was 96.7%; in assay [15], 88.4%; in assay [16], 81.4%; in assay [17], 102%; in assay [18], 90.8%.

As to `COc1ccc(Nc2c3ccccc3nc3ccccc23)cc1`, the growth in [1] was 1.46% (active); in assay [2] it was 28.1%; in assay [3], 14.7%; in [4], 36.4%; in assay [5], 41.5%; in [6], 36.1%. The growth in assay [7] was 22.1%; in assay [8], 28.3%; in [9] it was 59.5%; in assay [10], 28.1%; in assay [11], 30.6%; in assay [12] it was 42.2%. Further, the growth in [13] is 31.3%; in assay [14] it was 24.2%; in [15], 11.5%; in assay [16], 13%; in assay [17], 46%; in assay [18], 37.6%.

As for `CCCCCCCCCCCCCCCCNC(=S)N/N=C/c1ccc(O)cc1O`, the growth is 41.2% in assay [1]; 59.7% in assay [2]; 56.2% in assay [3]; 95.3% in assay [4]; 66.9% in assay [5]; 87.7% in assay [6]. The growth is 55.2% in assay [7]; 73.1% in [8]; 97.6% in assay [9]; 69.9% in [10]; 89.6% in assay [11]; 83.5% in [12]. For the same compound, the growth in assay [13] is 75.2%; in [14], 66.7%; in assay [15] it was 79.1%; in assay [16], 51.8%; in assay [17] it was 86.9%; in assay [18], 71.8%.

As for `CCCCCCCCc1ccc(OCCOCC[N+](C)(C)CC)cc1` (tested in a mixture with another compound), the growth is 37.7% in assay [1]; 8.79% (active) in assay [2]; 48.4% in assay [3]; 76% in assay [4]; 20.7% in [5]; 78.5% in assay [6]. Moreover, the growth in assay [7] is 33.8%; in [8], 20.6%; in [9], 37.7%; in assay [10], 107%; in assay [11], 23.5%; in assay [12] it was 45.3%. Moreover, the growth in [13] was 15.3%; in assay [14], 46.4%; in [15], 20.3%; in assay [16] it was 54.2%; in assay [17], 34.6%; in assay [18], 18%.
